Compound activity (PubChem BioAssay)
Most compounds without a hit are left out; they make up all but 1.4% or so of the library.
HUVEC tox IL1B: toxic to HUVEC cells under IL-1B stimulation; HUVEC cell count loss, Hoechst imaging, IL-1B stimulated; cell count reduction, % at 2 µM; actives 0.41% (n = 94,000); AID 845;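 active = cell count reduction more than 3 SD above the screen-wide mean, cut at about 70% in these data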;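 note: normalized per plate to untreated control cells as the no-loss baseline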
NFkB transloc inh: blocks IL-1B driven NFkB nuclear translocation in HUVEC cells. HUVEC IL-1B NFkB p65 nuclear translocation imaging. inhibition, % at 2 µM. actives 0.43% (n = 94,000);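 active = inhibition above about 30% together with a positive call from visual inspection of the well image, limit read from the data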;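 note: nuclear over cytoplasmic p65 intensity ratio measured by imaging; 0% = IL-1B stimulated DMSO wells and 100% = unstimulated DMSO wells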
NFkB transloc pot: enhances IL-1B driven NFkB nuclear translocation; HUVEC IL-1B NFkB p65 nuclear translocation imaging; activation, % at 2 µM; actives 0.3% (n = 94,000);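 active = activation above 40%, about the mean plus 3 SD, also judged a hit on visual image review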;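 note: percent activation is computed from the nuclear over cytoplasmic p65 intensity ratio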
INS promoter inh: TRM-6 insulin promoter activity inhibition | actives 0.9% (n = 130,000) | TRM-6 cells (human fetal islet line), insulin promoter-eGFP reporter, imaging; reporter expression induced with tamoxifen | inhibition, % at 2 µM;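 active = inhibition above the mean plus 3 SD, with well images judged a real hit on visual review, cut at about 60% in these data, passing the limit was not always enough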
* marks the source's active call; other numbers are inactive results; · = not tested or not shown.

SMILES	HUVEC tox IL1B	NFkB transloc inh	NFkB transloc pot	INS promoter inh
Cc1ccc(NC(=O)c2cc(NC(=O)CCC(=O)O)ccc2N2CCCCC2)cc1	92*	5	-5	17
COc1ccc(-n2c(Cc3cccn3C)nnc2SCC(=O)NCC2CCCO2)cc1 (stereo not given)	11	37*	-37	·
O=C(Nc1ccc2c(c1)OCO2)c1c(F)cccc1F	6	-23	23	25
O=C(Nc1ccc(F)cc1F)c1ccc(COc2c(F)c(F)cc(F)c2F)o1	89*	-43	43*	32
CCCCn1c(=O)nc2n(-c3ccccc3)c3ccccc3cc-2c1=O	-52	-92	92*	·
CC(=O)c1cnc2c(-c3cccc(Br)c3)cnn2c1C	·	·	·	-5
O=C(Oc1ccc(F)cc1C(=O)/C=C/c1cccs1)c1cccc([N+](=O)[O-])c1	60	31*	-31	0
O=C(OCC(=O)N1CCCC1)c1cncc(Br)c1	88*	98*	-98	100*
COc1ccc(/C=N/N2CCN(C)CC2)cc1O	-26	-19	19	12
COc1ccc2nc(NC(=O)CCN3C(=S)NC(C)(C)CC3C)sc2c1 (stereo not given)	·	·	·	-29
Cc1nn(C2CCS(=O)(=O)C2)c(Cl)c1/C=C/C(=O)OCC(=O)Nc1ccccc1OC(F)F (stereo not given)	-1	13	-13	66*
Cc1cccc(C(=O)NC2CCN(S(=O)(=O)c3ccccc3)CC2)c1	·	·	·	8
CCOC(=O)c1nn(-c2ccccc2)c2nnc(Cc3ccccc3)c(=O)n12	·	·	·	8
COc1ccc(NC(=O)CC2C(=O)N(Cc3ccccc3)C(=S)N2CCN2CCOCC2)cc1 (stereo not given)	·	·	·	-333
O=C(NC1CC1)c1c[nH]c2ccc(S(=O)(=O)Nc3cccc(C(F)(F)F)c3)cc2c1=O	91*	-2	2	·
Cc1nc(C)c(-c2csc(Nc3cccnc3)n2)s1	-23	-18	18	87*
COc1ccccc1C(=O)Nc1nnc(-c2ccc3c(c2)CCCC3)o1	-14	53*	-53	·
COc1ccc(N2CCN(C(=O)c3csc4ccccc34)CC2)cc1	-70	-1	1	-46
CCc1ccc(/C=C2/C(=O)N(CC)C(=S)N2C)s1	·	·	·	69*
Cc1ccc(NC(=O)CSc2ccccn2)cc1S(=O)(=O)N1CCOCC1	·	·	·	74*
O=C(COc1ccccc1)Nc1cccc(-c2nc3cc4ccccc4cc3[nH]2)c1	45	5	-5	-60
CCOc1ccc(S(=O)(=O)n2cc(-c3ccccc3)c(N)n2)cc1	2	-6	6	38
Brc1ccc(N=C/C=C/C=C/Nc2ccc(Br)cc2)cc1	-6	-2	2	79*
O=C(NCc1ccccc1)c1cnsn1	89*	-15	15	6
O=c1[nH]nc(Cc2ccc3ccccc3n2)c2ccccc12	-8	0	0	-51
SMILES	HUVEC tox IL1B	NFkB transloc inh	NFkB transloc pot	INS promoter inh
CS(=O)(=O)N(CC(=O)N1CCCCCC1)c1ccc(Br)cc1	-2	-3	3	26
CC(Sc1nc(-c2ccccc2)nc2c1COC(C)(C)C2)C(=O)N1CCOCC1 (stereo not given)	-18	-15	15	-25
COc1ccc(Cn2nnc3c(=O)[nH]c(C(=O)NCCc4ccc(F)cc4)nc32)cc1OC	·	·	·	90*
COc1ccc(OC)c(N(CC(=O)Nc2cccnc2)S(=O)(=O)c2ccc(C)cc2)c1	2	60*	-59	-14
CCOC(=O)c1ccc(Nc2nc(C(=O)OCC)nc3ccccc23)cc1	84*	3	-3	63
CSc1nc(N(C)NC(=O)c2ccccc2)c2ccccc2n1	6	14	-14	-160
N#C/C(=C/c1cc(Br)cs1)C(=O)NCC1CCCO1 (stereo not given)	88*	97*	-97	9
O=C(C1CC1)N1CCN=C1SCc1ccccc1Cl	12	-21	21	·
Cc1ccc(NC(=O)CSc2nccn2C)cc1S(=O)(=O)N1CCOCC1	·	·	·	1
COC(=O)c1sccc1NC(=O)Nc1cccc(F)c1	·	·	·	-19
Cc1cc(SCC(=O)N(C)CC(=O)Nc2ccc(F)cc2)nc2ccccc12	·	·	·	-66
Cc1c(Cl)c(-c2n[nH]c(=S)n2-c2ccc(F)cc2)nn1C	4	36*	-36	-8
Cc1c(S(=O)(=O)N2CCN(c3cccc(C(F)(F)F)c3)CC2)c(=O)n(C)c(=O)n1C	-17	-4	4	·
Cc1cc(C)c2nc(C(F)(F)F)nc(NCCCN3CCCC3=O)c2c1	0	31*	-31	62
Clc1ccc(-c2noc(COc3ccccc3)n2)cc1	·	·	·	48
O=C(Nc1cccc(C(=O)N2CCCCCC2)c1)c1ccco1	72*	14	-14	-8
Cc1nn(-c2ccccc2)c(C)c1C(=O)OCC(=O)N1CC(=O)Nc2ccccc21	-18	-21	21	93*
CCCC(=O)C1=C(O)C(C(=O)OC)C(C)(C)CC1=NC(C)(C)C (stereo not given)	8	45*	-45	50
COc1ccc(-c2nc3c(c(SCC(=O)N4CCOCC4)n2)COC(C)(C)C3)cc1	·	·	·	61*
Nc1nc(C(=O)N2CCOCC2)nn1S(=O)(=O)c1ccc(Cl)cc1	92*	-3	3	-390
Cn1c(=S)n(C)c2ccccc21	·	·	·	42
N/C(Cc1ccc([N+](=O)[O-])cc1)=N\OC(=O)Cc1ccccc1	·	·	·	-23
Cc1ccc(S(=O)(=O)n2c3ccc(Cl)cc3c3nc(C)sc32)cc1	·	·	·	80*
CC(C)CNc1nc2c(c(=O)n(C)c(=O)n2C)n1Cc1cccc(Br)c1	-11	-10	10	53
Cc1ccc(N=C2SC(C(=O)O)CC(=O)N2C)cc1C (stereo not given)	·	·	·	43
SMILES	HUVEC tox IL1B	NFkB transloc inh	NFkB transloc pot	INS promoter inh
COc1cc(C(=O)NCC(c2cccnc2)N2CCN(c3ccc(F)cc3)CC2)cc(OC)c1OC (stereo not given)	·	·	·	-35
CC(=O)Nc1nnc(-c2ccc3c(c2)CCCC3)o1	6	3	-3	·
C=CCNC(=S)N1CCN(CCN=CC2=C(O)CC(c3ccco3)CC2=O)CC1 (stereo not given)	93*	54*	-54	47
COc1ccc(C2=NOC(C(=O)NCCCN3CCOCC3)C2)cc1 (stereo not given)	5	-47	47*	6
COc1ccccc1-n1c(=O)[nH]c2c(C(N)=O)nc(CC(C)C)nc21	3	-6	6	·
FC(F)Oc1ccc(NC(=S)NCc2ccccc2)cc1Cl	-18	30*	-30	11
CCOc1ccc(C(=O)NCC2CCCO2)cc1 (stereo not given)	-25	-56	56*	-34
CCCCNC(=O)NNC(=O)COc1cccc(C)c1C	·	·	·	16
COc1cc(S(=O)(=O)Nc2ccc(C)cc2)ccc1N=Cc1c(C)[nH]n(-c2ccccc2)c1=O	·	·	·	72*
Cc1ccc(CNC(=O)CCC2CCCN(Cc3c(C)nn(C(C)C)c3C)C2)o1 (stereo not given)	·	·	·	50
